ChEMBL document CHEMBL1961873, “Compounds: GSK PKIS; Assays: Nanosyn kinase panel” (2012)

Assays:
[1] = test system: Tyrosine-protein kinase ABL1 (Homo sapiens), P00519 [T315I]; details: at 1 µM
[2] = test system: Tyrosine-protein kinase ABL1 (Homo sapiens), P00519 [Y253F]; details: at 0.1 µM
[3] = test system: Tyrosine-protein kinase ABL1 (Homo sapiens), P00519 [Y253F]; details: at 1 µM
[4] = biological target: Tyrosine-protein kinase ABL1 (Homo sapiens) (UniProt P00519); details: at 0.1 µM
[5] = biological target: Tyrosine-protein kinase ABL1 (Homo sapiens) (UniProt P00519); details: at 1 µM
[6] = biological target: ALK tyrosine kinase receptor (Homo sapiens) (UniProt Q9UM73); details: at 0.1 µM
ALK tyrosine kinase receptor (Homo sapiens), sequence (Q9UM73 19-1620 limits assumed): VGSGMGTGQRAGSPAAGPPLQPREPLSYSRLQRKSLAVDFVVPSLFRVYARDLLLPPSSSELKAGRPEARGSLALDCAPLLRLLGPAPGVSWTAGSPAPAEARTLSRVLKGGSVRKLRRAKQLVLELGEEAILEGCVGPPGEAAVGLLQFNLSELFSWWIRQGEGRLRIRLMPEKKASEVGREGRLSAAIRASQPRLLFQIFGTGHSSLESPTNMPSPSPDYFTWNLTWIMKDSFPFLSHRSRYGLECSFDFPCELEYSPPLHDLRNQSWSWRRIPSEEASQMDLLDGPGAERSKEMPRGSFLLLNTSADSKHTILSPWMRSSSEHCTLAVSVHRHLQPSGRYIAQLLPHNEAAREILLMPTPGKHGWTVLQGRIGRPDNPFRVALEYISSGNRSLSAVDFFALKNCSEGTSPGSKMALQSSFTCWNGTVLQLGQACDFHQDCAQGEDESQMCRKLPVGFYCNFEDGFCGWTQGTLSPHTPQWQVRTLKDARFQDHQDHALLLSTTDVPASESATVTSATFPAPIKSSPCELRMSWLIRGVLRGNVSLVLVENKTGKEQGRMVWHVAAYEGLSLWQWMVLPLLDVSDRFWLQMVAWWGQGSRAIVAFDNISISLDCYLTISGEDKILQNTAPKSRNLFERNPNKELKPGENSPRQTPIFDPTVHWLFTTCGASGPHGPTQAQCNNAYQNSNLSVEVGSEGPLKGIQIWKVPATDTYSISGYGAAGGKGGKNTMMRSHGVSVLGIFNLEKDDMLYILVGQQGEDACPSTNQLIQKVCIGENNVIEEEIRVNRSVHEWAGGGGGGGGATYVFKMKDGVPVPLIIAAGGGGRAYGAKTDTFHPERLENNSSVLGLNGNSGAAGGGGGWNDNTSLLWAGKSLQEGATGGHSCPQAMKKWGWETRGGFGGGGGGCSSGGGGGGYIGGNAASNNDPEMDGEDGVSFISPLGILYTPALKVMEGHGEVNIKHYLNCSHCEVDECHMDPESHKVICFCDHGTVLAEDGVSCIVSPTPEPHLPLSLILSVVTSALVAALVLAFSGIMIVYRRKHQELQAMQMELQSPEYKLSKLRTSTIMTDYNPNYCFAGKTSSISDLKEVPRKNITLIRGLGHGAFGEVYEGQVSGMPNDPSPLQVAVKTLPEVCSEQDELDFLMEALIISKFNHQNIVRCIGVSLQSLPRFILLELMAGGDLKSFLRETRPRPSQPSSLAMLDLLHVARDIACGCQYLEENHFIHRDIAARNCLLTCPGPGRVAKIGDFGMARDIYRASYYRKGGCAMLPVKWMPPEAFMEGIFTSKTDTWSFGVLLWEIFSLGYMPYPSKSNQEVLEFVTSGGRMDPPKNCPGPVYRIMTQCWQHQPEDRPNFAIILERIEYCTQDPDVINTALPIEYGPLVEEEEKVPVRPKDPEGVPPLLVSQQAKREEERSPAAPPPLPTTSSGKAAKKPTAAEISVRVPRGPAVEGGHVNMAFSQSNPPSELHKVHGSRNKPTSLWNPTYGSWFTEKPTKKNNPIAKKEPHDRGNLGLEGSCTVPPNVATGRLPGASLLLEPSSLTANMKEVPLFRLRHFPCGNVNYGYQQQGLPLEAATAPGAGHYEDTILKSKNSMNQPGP

[7] = biological target: ALK tyrosine kinase receptor (Homo sapiens) (UniProt Q9UM73); details: at 1 µM
[8] = biological target: Tyrosine-protein kinase ABL2 (Homo sapiens) (UniProt P42684); details: at 0.1 µM
Tyrosine-protein kinase ABL2 (Homo sapiens), sequence (P42684 whole entry): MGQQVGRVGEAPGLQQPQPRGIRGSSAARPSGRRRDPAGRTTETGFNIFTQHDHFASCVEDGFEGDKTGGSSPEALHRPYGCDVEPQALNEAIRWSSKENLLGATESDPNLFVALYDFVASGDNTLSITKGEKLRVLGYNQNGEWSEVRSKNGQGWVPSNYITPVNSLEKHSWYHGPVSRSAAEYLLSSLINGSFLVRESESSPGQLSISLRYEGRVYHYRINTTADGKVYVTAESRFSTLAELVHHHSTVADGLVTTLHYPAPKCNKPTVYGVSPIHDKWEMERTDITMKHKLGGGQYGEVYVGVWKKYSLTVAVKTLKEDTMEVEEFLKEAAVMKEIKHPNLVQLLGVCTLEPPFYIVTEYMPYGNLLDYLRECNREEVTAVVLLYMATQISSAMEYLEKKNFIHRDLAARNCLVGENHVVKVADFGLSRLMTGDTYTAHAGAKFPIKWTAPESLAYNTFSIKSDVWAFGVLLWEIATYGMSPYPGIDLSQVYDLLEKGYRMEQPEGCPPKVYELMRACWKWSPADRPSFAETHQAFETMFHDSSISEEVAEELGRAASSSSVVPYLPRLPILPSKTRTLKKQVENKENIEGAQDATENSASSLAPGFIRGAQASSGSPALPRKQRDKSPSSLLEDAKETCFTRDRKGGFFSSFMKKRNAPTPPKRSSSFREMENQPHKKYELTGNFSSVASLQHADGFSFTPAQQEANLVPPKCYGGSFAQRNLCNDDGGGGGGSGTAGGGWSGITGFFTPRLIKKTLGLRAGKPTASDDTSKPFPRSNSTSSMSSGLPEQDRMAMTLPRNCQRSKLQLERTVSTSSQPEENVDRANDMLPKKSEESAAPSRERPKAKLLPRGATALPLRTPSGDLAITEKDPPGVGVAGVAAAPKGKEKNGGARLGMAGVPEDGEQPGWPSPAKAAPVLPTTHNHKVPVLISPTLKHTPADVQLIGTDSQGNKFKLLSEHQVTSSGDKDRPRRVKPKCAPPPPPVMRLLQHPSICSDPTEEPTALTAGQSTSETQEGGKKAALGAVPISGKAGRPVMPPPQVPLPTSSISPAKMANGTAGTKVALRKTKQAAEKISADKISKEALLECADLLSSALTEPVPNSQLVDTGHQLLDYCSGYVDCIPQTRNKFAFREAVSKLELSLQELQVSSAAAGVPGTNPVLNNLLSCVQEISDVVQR

[9] = biological target: Tyrosine-protein kinase ABL2 (Homo sapiens) (UniProt P42684); details: at 1 µM
[10] = biological target: Tyrosine-protein kinase receptor UFO (Homo sapiens) (UniProt P30530); details: at 0.1 µM;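 further: values are mean percent inhibition of AXL from the GSK PKIS screen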
Tyrosine-protein kinase receptor UFO (Homo sapiens), sequence (P30530 whole entry): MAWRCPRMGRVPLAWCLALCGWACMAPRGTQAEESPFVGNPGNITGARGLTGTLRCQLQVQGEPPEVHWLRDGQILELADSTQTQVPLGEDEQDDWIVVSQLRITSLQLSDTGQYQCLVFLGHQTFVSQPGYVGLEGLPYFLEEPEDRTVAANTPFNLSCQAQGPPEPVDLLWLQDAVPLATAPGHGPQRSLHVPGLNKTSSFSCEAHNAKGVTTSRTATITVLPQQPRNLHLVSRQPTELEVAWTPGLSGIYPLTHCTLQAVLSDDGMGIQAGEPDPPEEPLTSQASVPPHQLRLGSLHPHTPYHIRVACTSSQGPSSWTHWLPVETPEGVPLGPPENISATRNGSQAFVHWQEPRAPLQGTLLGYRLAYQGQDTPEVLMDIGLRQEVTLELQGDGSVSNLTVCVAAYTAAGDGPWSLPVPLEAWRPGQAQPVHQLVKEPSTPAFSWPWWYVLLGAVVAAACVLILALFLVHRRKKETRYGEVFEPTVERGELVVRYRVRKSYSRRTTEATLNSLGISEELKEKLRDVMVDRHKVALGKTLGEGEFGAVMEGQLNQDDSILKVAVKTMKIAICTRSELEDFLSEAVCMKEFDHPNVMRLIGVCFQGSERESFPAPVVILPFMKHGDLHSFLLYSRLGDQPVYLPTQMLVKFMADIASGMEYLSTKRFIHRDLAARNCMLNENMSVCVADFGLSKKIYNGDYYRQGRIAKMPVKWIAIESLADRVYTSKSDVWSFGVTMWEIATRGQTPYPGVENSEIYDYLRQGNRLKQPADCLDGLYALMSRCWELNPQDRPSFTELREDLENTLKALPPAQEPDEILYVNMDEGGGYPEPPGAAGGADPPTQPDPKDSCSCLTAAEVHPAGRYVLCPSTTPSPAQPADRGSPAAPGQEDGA

Structure (SMILES) | inhibition [1] | inhibition [2] | inhibition [3] | inhibition [4] | inhibition [5] | inhibition [6] | inhibition [7] | inhibition [8] | inhibition [9] | inhibition [10]
CCOc1nccc2c1nc(-c1nonc1N)n2CC | 6.12% | 1.56% | 6.81% | 4.96% | 14.6% | 2.69% | 5.24% | 3.48% | 11.2% | 0.71%
Cc1ccc(Nc2ccnc(Nc3cccc(C(N)=O)c3)n2)cc1O | 39.8% | 80.4% | 94.1% | 56.4% | 79.5% | -0.94% | 10.9% | 50.8% | 77.1% | -5.49%
COc1cc2ncnc(Nc3ccc4c(cnn4Cc4ccccc4)c3)c2cc1OC | 7.47% | 2.86% | 4.15% | 3.47% | 3.36% | 1.67% | 3.06% | 0.85% | 4.75% | -3.79%
OCc1ccc(-c2nc(-c3ccccn3)c(-c3ccc4c(c3)OCO4)[nH]2)cc1 | 0.39% | 4.74% | 4.83% | 8.07% | 12.3% | 3.63% | 8.19% | 5.94% | – | -6.62%
CCn1c(-c2nonc2N)nc2ccc(F)cc21 | 5.94% | 2.99% | 6.49% | 3.48% | 3.51% | 5.2% | 5.27% | 3.97% | 6.07% | -7.61%
Cc1ccc(C(=O)NC2CC2)cc1-c1ccc2[nH]ncc2c1 | 2.89% | -1.37% | 0.48% | -0.56% | 0.77% | -1.6% | -1.66% | -1.18% | 0.73% | 3.54%
COc1cc2ncnc(Nc3ccc(C)c(O)c3)c2cc1OC | 68.2% | 53.7% | 89.5% | 36.1% | 78.5% | 4.66% | 13.8% | 15.8% | 65.2% | -6.97%
O=C1Nc2ccccc2/C1=C/Nc1ccc2[nH]c(=O)[nH]c2c1 | 23.7% | 9.65% | 23.3% | 8.95% | 25.8% | 2.88% | 16.4% | 7.75% | 19.4% | -8.65%
NS(=O)(=O)c1ccc(N/N=C2\C(=O)Nc3ccc(Cl)cc32)cc1 | 11.8% | 1.42% | 11.1% | 2.16% | 10.6% | 1.16% | 5.53% | 5.17% | 11.6% | -1.64%
CN(c1ccc(NC(=O)Nc2ccc(OC(F)(F)F)cc2)cc1)c1ccnc(Nc2cccc(S(N)(=O)=O)c2)n1 | 86.2% | 39.2% | 81.5% | 14.3% | 71% | 1.46% | 4.22% | 20.2% | 71.9% | -2.29%
COc1cccc(-n2nc(C)c3c(N/N=C(\C)c4ccncc4)ncnc32)c1 | -0.56% | 1.07% | 4.85% | 3.36% | 9.11% | 0.43% | 1.35% | -0.17% | 5.82% | -2.14%
Nc1nccc(C#Cc2cncnc2Nc2ccc(OCc3cccc(F)c3)c(Cl)c2)n1 | 2.7% | 3.75% | 2.69% | 4.16% | 9.58% | 3.59% | 6.28% | 3.79% | 3.33% | -7.36%
c1ccc(Nc2ncc(-c3ccccc3)o2)cc1 | 7.7% | 5.14% | 16.3% | 4.09% | 16.5% | 2.99% | 3.91% | 5.2% | 22.7% | -3.91%
c1ccc(Cc2nc3ccc(Nc4ncnc5ccccc45)cc3[nH]2)cc1 | 4.4% | 5.92% | 6.3% | 4.49% | 11.3% | 1.23% | 5.36% | 2.8% | 9.97% | -5.03%
Nc1nccc(-c2c(-c3ccc(F)cc3)ncn2CCCN2CCOCC2)n1 | 3.9% | 3.98% | 6.6% | 2.4% | 7.25% | 2.67% | 4.91% | 2.67% | 0.55% | -5.59%
CCCN1CCCC(c2ccc(Nc3nc(Nc4cc(F)ccc4C(N)=O)c4cc[nH]c4n3)c(OC)c2)C1 (centres undefined) | 12.1% | 4.98% | 9.67% | 3.75% | 9.3% | 98.2% | 86.3% | 2.38% | 3.99% | 9.62%
NC(=O)c1sc(-n2cnc3ccccc32)cc1OCc1ccccc1Br | 4.17% | 2.98% | 5.62% | 4.27% | 9.67% | 4.26% | 6.94% | 4.44% | 7.23% | -6.14%
Cc1cc(-c2ccccn2)cc(C)c1/C=C/c1cncc(-c2nn[nH]n2)c1 | 1.41% | 0.95% | 5.04% | 7.78% | 13% | 3.44% | 5.05% | 5.89% | 20.2% | -5.03%
COC(=O)c1ccc2c(c1)C(=Cc1cc(Br)c(O)c(Br)c1)C(=O)N2 | 2.87% | 2.56% | 15.9% | 7.83% | 21.2% | 5.2% | 15% | 5.66% | 15.4% | -5.02%
CCn1c(-c2nonc2N)nc2c(C#CC(C)(C)O)nc(OCCNC)cc21 | 4.21% | 1.69% | 4.64% | 4.99% | 5.14% | 2.7% | 3.58% | 1.91% | 4.33% | -7.46%
O=C1Nc2ccc(-c3cccnc3)cc2C1=Cc1cc(Br)c(O)c(Br)c1 | 2.94% | 5.16% | 7.7% | 3.97% | 8.78% | 4.13% | 9.22% | 3.5% | 5.72% | -3.55%
NS(=O)(=O)c1cccc(Nc2cc(-c3ccc(F)cc3)n[nH]2)c1 | 9% | 4.2% | 17% | 3.39% | 12.4% | 1.3% | 2.54% | 3.38% | 9.78% | -0.57%
COC(=O)Nc1nc2cc(Oc3ccc(NC(=O)Nc4cccc(Br)c4)cc3)ccc2[nH]1 | 44.6% | 7.87% | 16.5% | 6.66% | 19% | 2.06% | 3.65% | 16.1% | 34.4% | -0.21%
COC(=O)c1cncc(/C=C/c2c(C)cc(O)cc2C)c1 | 5.95% | 13.9% | 60.9% | 11% | 62.9% | 2.92% | 4.4% | 12.5% | 57.4% | -3.94%
CN(C)CCCn1c(-c2nonc2N)nc2cnccc21 | 1.3% | 2.05% | 4.68% | 2.69% | 4.71% | 2.82% | 4.63% | 3.56% | -5.79% | -7.29%
N#Cc1cccc(Nc2nccc(-c3cnn4ncccc34)n2)c1 | 34.2% | 12.6% | 49.8% | 13.6% | 47.5% | 4.04% | 18.7% | 11.9% | 44.3% | -0.03%
C[C@@H](Oc1cc(-n2cnc3ccc(OCC4CCN(C)CC4)cc32)sc1C(N)=O)c1ccccc1C(F)(F)F | 13.7% | -1.07% | 1.43% | 0.74% | 2.7% | 1.57% | 20.8% | 0.15% | 3.87% | 3.82%
NC(=O)c1cccc(Nc2nccc(Nc3cccc(F)c3)n2)c1 | 17.1% | 12.8% | 63.8% | 11.6% | 55.6% | 0.23% | 10.1% | 11.5% | 51.9% | -1.82%
COc1cc(Nc2nccc(-c3cnn4ncccc34)n2)cc(OC)c1 | 40.3% | 13.7% | 59.6% | 9.67% | 62.7% | 5.68% | 44.8% | 10.5% | 69.6% | 2%
